Among all 5,500 compounds or so, about 2,000 (36%) were called active. Inconclusive results (about 18%) are left out. Rule as the data show it: active = normalized growth mostly below about 0.91 (no sharp cut-off); inconclusive = no clear call, values can overlap the other calls; inactive = mostly above about 0.92. The list shows a part of the results.
Experiment: chemical genetic growth profiling, strain panel (AID 1159580);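 also: tested at 20 µM; growth read once vehicle control cultures reached saturation at 30 °C; 1 = growth at the plate median or of vehicle wells; lower values mean less growth of the strain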
Settings: growth OD

Measured: normalized growth

N=C(N)c1ccc(OCCCCCOc2ccc(C(=N)N)cc2)cc1
active: S. cerevisiae deletion strains, locus YKL068W, active compounds read low 0.92 | S. cerevisiae deletion strains, locus YLR418C, strain cdc73, active compounds read low 0.789 | S. cerevisiae deletion strains, locus YML032C, strain rad52, active compounds read low 0.828 | S. cerevisiae deletion strains, locus YMR058W, strain fet3, active compounds read low 0.828 | S. cerevisiae deletion strains, locus YMR205C, strain PFK2, active compounds read low 0.758 | S. cerevisiae deletion strains, locus YMR223W, strain ubp8, active compounds read low 0.868 | S. cerevisiae deletion strains, locus YMR307W, strain GAS1, active compounds read low 0.554 | S. cerevisiae deletion strains, locus YNL250W, strain rad50, active compounds read low 0.894 | S. cerevisiae deletion strains, locus YNL307C, strain MCK1, active compounds read low 0.811 | S. cerevisiae deletion strains, locus YNR052C, strain pop2, active compounds read low 0.823 | S. cerevisiae deletion strains, locus YOR144C, strain elg1, active compounds read low 0.921 | S. cerevisiae deletion strains, locus YOR184W, strain ser1, active compounds read low 0.832 | S. cerevisiae deletion strains, locus YPR141C, strain kar3, active compounds read low 0.905 | S. cerevisiae deletion strains, locus YPR163C, strain tif3, active compounds read low 0.901 | S. cerevisiae deletion strains, strain wtn01, active compounds read low 0.891
inactive: S. cerevisiae deletion strains, locus YJR043C, strain POL32, active compounds read low 0.909 | S. cerevisiae deletion strains, locus YJR075W, strain HOC1, active compounds read low 0.918 | S. cerevisiae deletion strains, locus YKL009W, strain mrt4, active compounds read low 0.942 | S. cerevisiae deletion strains, locus YKL085W, strain MDH1 (second series), active compounds read low 0.936 | S. cerevisiae deletion strains, locus YKL085W, strain MDH1, active compounds read low 0.936 | S. cerevisiae deletion strains, locus YKL160W, strain elf1, active compounds read low 0.948 | S. cerevisiae deletion strains, locus YKL190W, strain CNB1, active compounds read low 0.959 | S. cerevisiae deletion strains, locus YKR001C, strain vps1, active compounds read low 0.952 | S. cerevisiae deletion strains, locus YKR026C, strain gcn3, active compounds read low 0.967 | S. cerevisiae deletion strains, locus YKR091W, strain srl3, active compounds read low 0.961 | S. cerevisiae deletion strains, locus YLL001W, strain dnm1, active compounds read low 0.916 | S. cerevisiae deletion strains, locus YLL026W, active compounds read low 0.97 | S. cerevisiae deletion strains, locus YLL041C, strain sdh2, active compounds read low 0.974 | S. cerevisiae deletion strains, locus YLR027C, strain aat2, active compounds read low 0.951 | S. cerevisiae deletion strains, locus YLR039C, strain RIC1, active compounds read low 1.09 | S. cerevisiae deletion strains, locus YLR058C, strain SHM2, active compounds read low 0.977 | S. cerevisiae deletion strains, locus YLR102C, strain apc9, active compounds read low 0.939 | S. cerevisiae deletion strains, locus YLR221C, strain rsa3, active compounds read low 0.958 | S. cerevisiae deletion strains, locus YLR258W, strain gsy2, active compounds read low 0.963 | S. cerevisiae deletion strains, locus YLR262C, strain YPT6 (second series), active compounds read low 0.988 | S. cerevisiae deletion strains, locus YLR262C, strain YPT6, active compounds read low 1.11 | S. cerevisiae deletion strains, locus YLR268W, strain sec22, active compounds read low 0.887 | S. cerevisiae deletion strains, locus YLR320W, strain mms22, active compounds read low 0.89 | S. cerevisiae deletion strains, locus YLR330W, strain CHS5, active compounds read low 0.999 | S. cerevisiae deletion strains, locus YLR342W, strain FKS1 (second series), active compounds read low 0.89 | S. cerevisiae deletion strains, locus YLR342W, strain FKS1, active compounds read low 0.958 | S. cerevisiae deletion strains, locus YLR357W, strain rsc2, active compounds read low 0.979 | S. cerevisiae deletion strains, locus YLR370C, strain arc18, active compounds read low 0.954 | S. cerevisiae deletion strains, locus YLR371W, strain rom2, active compounds read low 0.929 | S. cerevisiae deletion strains, locus YLR384C, strain iki3, active compounds read low 0.944 | S. cerevisiae deletion strains, locus YML016C, strain PPZ1, active compounds read low 0.991 | S. cerevisiae deletion strains, locus YML120C, strain ndi1, active compounds read low 0.956 | S. cerevisiae deletion strains, locus YML124C, strain tub3, active compounds read low 0.943 | S. cerevisiae deletion strains, locus YMR078C, strain ctf18, active compounds read low 0.912 | S. cerevisiae deletion strains, locus YMR125W, strain sto1, active compounds read low 0.949 | S. cerevisiae deletion strains, locus YMR129W, active compounds read low 0.974 | S. cerevisiae deletion strains, locus YMR231W, strain pep5, active compounds read low 0.965 | S. cerevisiae deletion strains, locus YMR263W, strain SAP30, active compounds read low 0.93 | S. cerevisiae deletion strains, locus YNL067W, strain RPL9B, active compounds read low 0.93 | S. cerevisiae deletion strains, locus YNL071W, strain lat1, active compounds read low 0.957 | S. cerevisiae deletion strains, locus YNL128W, strain TEP1, active compounds read low 0.926 | S. cerevisiae deletion strains, locus YNL153C, strain GIM3, active compounds read low 0.958 | S. cerevisiae deletion strains, locus YNL209W, strain ssb2, active compounds read low 0.948 | S. cerevisiae deletion strains, locus YNL233W, strain BNI4, active compounds read low 0.927 | S. cerevisiae deletion strains, locus YNL248C, strain rpa49, active compounds read low 0.955 | S. cerevisiae deletion strains, locus YNL271C, strain bni1, active compounds read low 0.929 | S. cerevisiae deletion strains, locus YNL298W, strain CLA4, active compounds read low 0.931 | S. cerevisiae deletion strains, locus YNL322C, strain KRE1 (second series), active compounds read low 0.918 | S. cerevisiae deletion strains, locus YNL322C, strain KRE1, active compounds read low 0.972 | S. cerevisiae deletion strains, locus YNR049C, strain mso1, active compounds read low 0.941 | S. cerevisiae deletion strains, locus YOL006C, strain TOP1, active compounds read low 1.11 | S. cerevisiae deletion strains, locus YOL012C, strain htz1 0.566 | S. cerevisiae deletion strains, locus YOL147C, strain pex11, active compounds read low 0.939 | S. cerevisiae deletion strains, locus YOR001W, strain rrp6, active compounds read low 0.94 | S. cerevisiae deletion strains, locus YOR061W, strain CKA2, active compounds read low 0.964 | S. cerevisiae deletion strains, locus YOR069W, strain VPS5, active compounds read low 0.964 | S. cerevisiae deletion strains, locus YOR070C, strain gyp1, active compounds read low 0.97 | S. cerevisiae deletion strains, locus YOR080W, strain dia2, active compounds read low 0.936 | S. cerevisiae deletion strains, locus YOR083W, strain WHI5, active compounds read low 0.927 | S. cerevisiae deletion strains, locus YOR106W, strain vam3, active compounds read low 0.997 | S. cerevisiae deletion strains, locus YOR136W, strain idh2, active compounds read low 0.95 | S. cerevisiae deletion strains, locus YOR265W, strain rbl2, active compounds read low 0.962 | S. cerevisiae deletion strains, locus YOR270C, strain vph1, active compounds read low 1.17 | S. cerevisiae deletion strains, locus YOR290C, strain snf2, active compounds read low 0.946 | S. cerevisiae deletion strains, locus YOR316C, strain cot1, active compounds read low 0.943 | S. cerevisiae deletion strains, locus YPL051W, strain arl3, active compounds read low 0.98 | S. cerevisiae deletion strains, locus YPL055C, strain LGE1, active compounds read low 0.943 | S. cerevisiae deletion strains, locus YPL078C, strain atp4, active compounds read low 1.03 | S. cerevisiae deletion strains, locus YPL106C, strain sse1, active compounds read low 0.948 | S. cerevisiae deletion strains, locus YPL240C, strain hsp82, active compounds read low 0.989 | S. cerevisiae deletion strains, locus YPL241C, strain CIN2, active compounds read low 0.973 | S. cerevisiae deletion strains, locus YPR119W, strain clb2, active compounds read low 0.934 | S. cerevisiae deletion strains, locus YPR167C, strain met16, active compounds read low 0.944 | S. cerevisiae strains, strain wild type, active compounds read low 0.94

From PubChem BioAssay AID1159580 (chemical genetic matrix, 2015)
